Experimental data published in PubChem BioAssay AID1159580 (chemical genetic matrix, 2015).
The whole screen tested about 5,500 compounds, of which about 2,000 (36%) were called active. Not shown: some 18% with an inconclusive outcome. Cut-off read from the data, not from the text of the source: active = normalized growth mostly below about 0.91 (no sharp cut-off); inconclusive = no clear call, values can overlap the other calls; inactive = mostly above about 0.92. This is one part of the list.

Test: chemical genetic growth profiling, strain panel (AID 1159580);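 note: tested at 20 µM; growth read once vehicle control cultures reached saturation at 30 °C; 1 = growth at the plate median or of vehicle wells; lower values mean less growth of the strain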
Details: growth OD

Measured: normalized growth

Cc1cc(O)c(C=O)c2c1C(=O)Oc1c(COC(=O)/C=C/C(=O)O)c(O)c(C(=O)O)c(C)c1O2
active: S. cerevisiae deletion strains, locus YLL001W, strain dnm1, active compounds read low 0.888 | S. cerevisiae deletion strains, locus YLR357W, strain rsc2, active compounds read low 0.841 | S. cerevisiae deletion strains, locus YMR058W, strain fet3, active compounds read low 0.311 | S. cerevisiae deletion strains, locus YNL209W, strain ssb2, active compounds read low 0.804 | S. cerevisiae deletion strains, locus YOR106W, strain vam3, active compounds read low 0.709 | S. cerevisiae deletion strains, locus YOR270C, strain vph1, active compounds read low 0.503 | S. cerevisiae deletion strains, locus YPL051W, strain arl3, active compounds read low 0.831 | S. cerevisiae strains, strain wild type, active compounds read low 0.874
inactive: S. cerevisiae deletion strains, locus YJR043C, strain POL32, active compounds read low 0.954 | S. cerevisiae deletion strains, locus YJR066W, strain TOR1, active compounds read low 0.931 | S. cerevisiae deletion strains, locus YJR075W, strain HOC1, active compounds read low 0.962 | S. cerevisiae deletion strains, locus YKL009W, strain mrt4, active compounds read low 0.974 | S. cerevisiae deletion strains, locus YKL068W, active compounds read low 0.993 | S. cerevisiae deletion strains, locus YKL085W, strain MDH1 (second series), active compounds read low 0.991 | S. cerevisiae deletion strains, locus YKL085W, strain MDH1, active compounds read low 0.991 | S. cerevisiae deletion strains, locus YKL160W, strain elf1, active compounds read low 0.992 | S. cerevisiae deletion strains, locus YKR001C, strain vps1, active compounds read low 0.921 | S. cerevisiae deletion strains, locus YKR026C, strain gcn3, active compounds read low 0.985 | S. cerevisiae deletion strains, locus YKR091W, strain srl3, active compounds read low 1.01 | S. cerevisiae deletion strains, locus YLL026W, active compounds read low 1.01 | S. cerevisiae deletion strains, locus YLL041C, strain sdh2, active compounds read low 1 | S. cerevisiae deletion strains, locus YLR027C, strain aat2, active compounds read low 0.982 | S. cerevisiae deletion strains, locus YLR039C, strain RIC1, active compounds read low 0.933 | S. cerevisiae deletion strains, locus YLR058C, strain SHM2, active compounds read low 0.937 | S. cerevisiae deletion strains, locus YLR102C, strain apc9, active compounds read low 0.991 | S. cerevisiae deletion strains, locus YLR113W, strain HOG1, active compounds read low 0.984 | S. cerevisiae deletion strains, locus YLR221C, strain rsa3, active compounds read low 0.946 | S. cerevisiae deletion strains, locus YLR258W, strain gsy2, active compounds read low 0.987 | S. cerevisiae deletion strains, locus YLR262C, strain YPT6 (second series), active compounds read low 0.877 | S. cerevisiae deletion strains, locus YLR262C, strain YPT6, active compounds read low 0.936 | S. cerevisiae deletion strains, locus YLR268W, strain sec22, active compounds read low 0.924 | S. cerevisiae deletion strains, locus YLR320W, strain mms22, active compounds read low 0.959 | S. cerevisiae deletion strains, locus YLR330W, strain CHS5, active compounds read low 0.971 | S. cerevisiae deletion strains, locus YLR342W, strain FKS1 (second series), active compounds read low 0.98 | S. cerevisiae deletion strains, locus YLR342W, strain FKS1, active compounds read low 0.968 | S. cerevisiae deletion strains, locus YLR370C, strain arc18, active compounds read low 0.967 | S. cerevisiae deletion strains, locus YLR371W, strain rom2, active compounds read low 0.943 | S. cerevisiae deletion strains, locus YLR384C, strain iki3, active compounds read low 0.996 | S. cerevisiae deletion strains, locus YLR418C, strain cdc73, active compounds read low 0.883 | S. cerevisiae deletion strains, locus YML016C, strain PPZ1, active compounds read low 0.957 | S. cerevisiae deletion strains, locus YML032C, strain rad52, active compounds read low 1.01 | S. cerevisiae deletion strains, locus YML120C, strain ndi1, active compounds read low 1 | S. cerevisiae deletion strains, locus YML124C, strain tub3, active compounds read low 0.996 | S. cerevisiae deletion strains, locus YMR078C, strain ctf18, active compounds read low 0.986 | S. cerevisiae deletion strains, locus YMR125W, strain sto1, active compounds read low 1.08 | S. cerevisiae deletion strains, locus YMR129W, active compounds read low 1.01 | S. cerevisiae deletion strains, locus YMR205C, strain PFK2, active compounds read low 0.998 | S. cerevisiae deletion strains, locus YMR223W, strain ubp8, active compounds read low 0.961 | S. cerevisiae deletion strains, locus YMR231W, strain pep5, active compounds read low 0.94 | S. cerevisiae deletion strains, locus YMR307W, strain GAS1, active compounds read low 0.72 | S. cerevisiae deletion strains, locus YNL067W, strain RPL9B, active compounds read low 0.92 | S. cerevisiae deletion strains, locus YNL071W, strain lat1, active compounds read low 1 | S. cerevisiae deletion strains, locus YNL183C, strain NPR1, active compounds read low 0.931 | S. cerevisiae deletion strains, locus YNL233W, strain BNI4, active compounds read low 0.967 | S. cerevisiae deletion strains, locus YNL248C, strain rpa49, active compounds read low 1.01 | S. cerevisiae deletion strains, locus YNL250W, strain rad50, active compounds read low 0.956 | S. cerevisiae deletion strains, locus YNL271C, strain bni1, active compounds read low 0.954 | S. cerevisiae deletion strains, locus YNL298W, strain CLA4, active compounds read low 0.966 | S. cerevisiae deletion strains, locus YNL307C, strain MCK1, active compounds read low 0.98 | S. cerevisiae deletion strains, locus YNL322C, strain KRE1 (second series), active compounds read low 1.04 | S. cerevisiae deletion strains, locus YNR049C, strain mso1, active compounds read low 0.995 | S. cerevisiae deletion strains, locus YNR052C, strain pop2, active compounds read low 0.963 | S. cerevisiae deletion strains, locus YOL012C, strain htz1 0.751 | S. cerevisiae deletion strains, locus YOL147C, strain pex11, active compounds read low 0.994 | S. cerevisiae deletion strains, locus YOR001W, strain rrp6, active compounds read low 0.961 | S. cerevisiae deletion strains, locus YOR061W, strain CKA2, active compounds read low 0.95 | S. cerevisiae deletion strains, locus YOR069W, strain VPS5, active compounds read low 0.976 | S. cerevisiae deletion strains, locus YOR070C, strain gyp1, active compounds read low 0.988 | S. cerevisiae deletion strains, locus YOR080W, strain dia2, active compounds read low 1.02 | S. cerevisiae deletion strains, locus YOR083W, strain WHI5, active compounds read low 0.937 | S. cerevisiae deletion strains, locus YOR136W, strain idh2, active compounds read low 0.988 | S. cerevisiae deletion strains, locus YOR144C, strain elg1, active compounds read low 0.993 | S. cerevisiae deletion strains, locus YOR184W, strain ser1, active compounds read low 0.946 | S. cerevisiae deletion strains, locus YOR231W, strain MKK1, active compounds read low 0.953 | S. cerevisiae deletion strains, locus YOR265W, strain rbl2, active compounds read low 0.964 | S. cerevisiae deletion strains, locus YOR290C, strain snf2, active compounds read low 0.869 | S. cerevisiae deletion strains, locus YOR316C, strain cot1, active compounds read low 0.989 | S. cerevisiae deletion strains, locus YPL078C, strain atp4, active compounds read low 0.925 | S. cerevisiae deletion strains, locus YPL106C, strain sse1, active compounds read low 0.942 | S. cerevisiae deletion strains, locus YPL240C, strain hsp82, active compounds read low 1.01 | S. cerevisiae deletion strains, locus YPL256C, strain CLN2, active compounds read low 1.01 | S. cerevisiae deletion strains, locus YPR119W, strain clb2, active compounds read low 0.991 | S. cerevisiae deletion strains, locus YPR141C, strain kar3, active compounds read low 0.96 | S. cerevisiae deletion strains, locus YPR163C, strain tif3, active compounds read low 0.987 | S. cerevisiae deletion strains, locus YPR167C, strain met16, active compounds read low 0.998 | S. cerevisiae deletion strains, strain wtn01, active compounds read low 0.945
